“And” between values parts separate entries of the source, which are not always exact repeats. Equal values may be shown once. Compounds without any hit were thinned out: in the full panel of roughly 83,000, 20% have a hit.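 Values shown are percent growth following 48 h exposure of cells in 96-well plates to a single concentration of compound; below 10 was considered active.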 A number with no mark means an inactive call. The source made the active and inactive calls.
Each compound was assayed on MDA-MB-468 breast (assay: NCI-60 one-dose screen, 48 h (100 = growth as untreated, 0 = no growth, -100 = all killed)). Settings: 10 µM unless noted.
`O=C(Nc1cccc([N+](=O)[O-])c1)c1ccc2ccccc2c1O` showed a growth of 52.4%.
`COc1ccc([N+](=O)[O-])c(/C=C/C(=O)c2ccccn2)c1` was tested, and the growth was 74.4%.
`O=C(CC12CC3CC(CC(C3)C1)C2)NCCOCCOCCOCCNC(=O)c1cc2c(o1)C(=O)c1ccccc1C2=O` was tested, and the growth was -34.8% (active).
`Cc1ccc(-c2nc(N3CCNCC3)c3oc(-c4ccccc4)nc3n2)cc1` was tested, and the growth was -31.4% (active).
`CN(C)C(C(N)=O)c1ccc(Cl)cc1` (stereo not given) gave a growth of 99.2%.
`CC(C)Sc1nc(NNC(N)=S)c(C#N)c(-c2ccc(F)cc2)n1` showed a growth of 98.4%.
`CCn1c2ccc(O)cc2c2c(C)c3c[n+](C)ccc3c(C)c21` was tested, and the growth was -31.2% (active).
`NC(=NCCCCCCN=C(N)/N=C(\N)Nc1ccc(Cl)cc1)/N=C(\N)Nc1ccc(Cl)cc1` was tested, and the growth was -69% (active).
`O=C(NCCCNc1cc(-c2cn(-c3ccccc3)nc2-c2cccc(O)c2)ccn1)Nc1cc(C(F)(F)F)cc(C(F)(F)F)c1` was tested, and the growth was 70.4%.
With `O=[N+]([O-])c1cc[n+]([O-])cc1` the growth was 98.1%.
With `CN1C/C=C\CCOc2cccc(c2)-c2ccnc(n2)Nc2cccc(c2)C1` the growth was -58.2% (active).
`CCCCOc1ccc(/C=N/NC(N)=S)cc1` was tested, and the growth was 66.5%.
`CCOC(=O)Cc1csc2nc(-c3ccccc3)nn12` was tested, and the growth was 108%.
For `COC1=CC(c2ccc[nH]2)=N/C1=C\c1[nH]c(C)c(CCCn2cc(CCCCCCCCC[C@@H]3Cc4cc(O)ccc4C4CC[C@]5(C)[C@@H](O)CC[C@H]5C43)nn2)c1C` (stereo not given in full), the growth was 30.1%.
`COc1ccc(OC)c(CCn2cncc2-c2c[nH]c3ccccc23)c1` was tested, and the growth was 41%.
In the case of `FC(F)(F)Oc1ccc2nc3nc4ccc[nH]c4cc3c2c1`, the growth is reported as -25.5% (active).
`CC(C)[N+](C)(CCOC(COc1ccccc1)COc1ccccc1)C(C)C` showed a growth of 12.8%.
In the case of `COc1ccc(Cc2cnc(NC(=O)c3ccc4c(c3)OCCO4)s2)cc1`, the growth is reported as 19.1%.
`Cc1ccc(S(=O)(=O)c2ccccc2)cc1` was tested, and the growth was -10.8% (active).
`CON=C1C[C@]2(C[C@@H]3C[C@@H](C/C=C(\C)C[C@@H](C)/C=C/C=C4\CO[C@@H]5[C@H](O)C(C)=C[C@@H](C(=O)O3)[C@]45O)O2)O[C@H](/C(C)=C/C(C)C)[C@H]1C` showed a growth of 49%.
In the case of `C=CCn1c(SCC(=O)Nc2cccc(C(=O)/C=C/c3cc(OC)c(OC)c(OC)c3)c2)nc2ccccc2c1=O`, the growth is reported as 35.3%.
For `Cc1ccc(NC(=O)/C=N/O)cc1C`, the growth was 62.4%.
For `CN1CCN(CC#CCNC(=O)[C@]23CCC(C)(C)C[C@H]2C2=CC[C@@H]4[C@@]5(C)Cc6c([nH]c7ccccc67)C(C)(C)[C@@H]5CC[C@@]4(C)[C@]2(C)CC3)CC1`, the growth was 91.2%.
With `Nc1nc(N)c2c(n1)NC(c1ccc3c(c1)OCO3)CC(c1cccc(Nc3ccncc3)c1)=N2` (stereo not given) the growth was 62.7%.
`CCOC(=O)/C=C1\S/C(=N\Nc2ccc([N+](=O)[O-])cc2[N+](=O)[O-])N(Cc2ccccc2)C1=O` gave a growth of 84.2%.
For `CCC(=C(c1ccc(OCCN2CCCC2)cc1)c1ccc(OCCN2CCCC2)cc1)c1ccc(Cl)cc1`, the growth was -53.5% (active).
`COC(=O)CCCCCCCCC(C)c1ccc(C(C)=O)cc1` (stereo not given) was tested, and the growth was 110%.
`CCN(CC)CCN1C(=O)c2c(c(C)c3c(oc4ccc(OC)cc43)c2C)C1=O` was tested, and the growth was 101%.
`COc1ccc2c(c1)c(-c1nc(N)nnc1-c1c[nH]c3ccccc13)cn2C` was tested, and the growth was -9.57% (active).
For `COc1cccc(-c2nn(-c3ccccc3)cc2-c2ccnc(N3CCN(C(=O)Nc4ccc(F)cc4)CC3)c2)c1`, the growth was 51.6%.
`CO[C@@H]1[C@H](N(C)C(=O)c2ccccc2)C[C@@H]2O[C@]1(C)n1c3ccccc3c3c4c(c5c6ccccc6n2c5c31)C(=O)NC4=O` was tested, and the growth was -12.7% (active).
Work on `Clc1ccc(/C=C/c2ccccn2)cc1` yielded a growth of 38.3%.
`C=C1C(=O)O[C@H]2[C@H]1CC/C(C=Nc1c(N)cc(F)cc1Br)=C\CC[C@@]1(C)O[C@@H]21` was tested, and the growth was 44%.
In the case of `CC(=O)Nc1ccc(NC(=O)Nc2cccc(-c3nc(-c4ccc(NC(=O)c5cccs5)cc4Cl)no3)c2)cc1C(F)(F)F`, the growth is reported as -77.7% (active).
For `Fc1ccc(-c2nnc(N3CCOCC3)c3ccccc23)cc1`, the growth was 98.8%.
`C=C1C(=O)O[C@H]2[C@H]1CC/C(Cn1cc(-c3ccsc3)nn1)=C\CC[C@@]1(C)O[C@@H]21` was tested, and the growth was -56.8% (active).
`CCOC(=O)C(Cc1cc(I)c(O)c(I)c1)NC(=O)c1ccccc1` (stereo not given) showed a growth of 98.9%.
`O=C(Oc1cccc2cccnc12)c1ccccc1` was tested, and the growth was 71.7% and 93.1%.
`CS(=O)(=O)Cc1cnc(C2OCCO2)s1` was tested, and the growth was 97.7%.
Work on `COc1ccc(/C=C2\COc3ccc(-c4ccccc4)cc3C2=O)c(OC)c1` yielded a growth of 57%.
